Results published in PubChem BioAssay AID1159580 (chemical genetic matrix, 2015).
Several values for one entry are separate records, joined by “and”; a condition that tells them apart may be missing. Equal entries are not always repeated. In all, about 5,500 compounds went through this assay and about 2,000 (36%) were called active. Another 18% or so got no clear call; they are omitted. No stated cut-off is given here; in the data, active means normalized growth mostly below about 0.91 (no sharp cut-off); inconclusive means no clear call, values can overlap the other calls; inactive means mostly above about 0.92. The list shows a part of the results.

Assay: chemical genetic growth profiling, strain panel (AID 1159580);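 further: tested at 20 µM; growth read once vehicle control cultures reached saturation at 30 °C; 1 = growth at the plate median or of vehicle wells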
Settings: growth OD

Measured: normalized growth

COc1cc(OC)c2c(c1)OC(c1ccccc1)CC2=O (stereo unspecified)
inactive: S. cerevisiae deletion strains, locus YBR021W, strain FUR4, stronger effect = lower value 0.99 | S. cerevisiae deletion strains, locus YBR229C, strain ROT2, stronger effect = lower value 0.986 | S. cerevisiae deletion strains, locus YCL029C, strain bik1, stronger effect = lower value 1.03 | S. cerevisiae deletion strains, locus YDL035C, strain GPR1, stronger effect = lower value 0.988 | S. cerevisiae deletion strains, locus YDL074C, strain BRE1, stronger effect = lower value 0.994 | S. cerevisiae deletion strains, locus YDL101C, strain DUN1, stronger effect = lower value 0.989 | S. cerevisiae deletion strains, locus YDL185W, strain tfp1, stronger effect = lower value 1.01 | S. cerevisiae deletion strains, locus YDL192W, strain arf1, stronger effect = lower value 0.979 | S. cerevisiae deletion strains, locus YDR101C, strain arx1, stronger effect = lower value 1.02 | S. cerevisiae deletion strains, locus YDR150W, strain NUM1, stronger effect = lower value 0.983 | S. cerevisiae deletion strains, locus YDR162C, strain NBP2, stronger effect = lower value 0.987 | S. cerevisiae deletion strains, locus YDR318W, strain mcm21, stronger effect = lower value 0.988 | S. cerevisiae deletion strains, locus YDR388W, stronger effect = lower value 0.999 | S. cerevisiae deletion strains, locus YDR502C, strain sam2, stronger effect = lower value 1 | S. cerevisiae deletion strains, locus YEL061C, strain CIN8, stronger effect = lower value 0.984 | S. cerevisiae deletion strains, locus YER110C, stronger effect = lower value 1.01 | S. cerevisiae deletion strains, locus YER155C, strain BEM2, stronger effect = lower value 0.996 | S. cerevisiae deletion strains, locus YER167W, strain BCK2, stronger effect = lower value 0.994 | S. cerevisiae deletion strains, locus YGL078C, strain dbp3, stronger effect = lower value 1.01 | S. cerevisiae deletion strains, locus YGL086W, strain mad1, stronger effect = lower value 1 | S. cerevisiae deletion strains, locus YGL248W, strain PDE1, stronger effect = lower value 0.987 | S. cerevisiae deletion strains, locus YGR135W, strain pre9, stronger effect = lower value 0.977 | S. cerevisiae deletion strains, locus YGR252W, strain gcn5, stronger effect = lower value 1.01 | S. cerevisiae deletion strains, locus YHR030C, strain SLT2, stronger effect = lower value 0.987 and 0.965 | S. cerevisiae deletion strains, locus YHR079C, strain IRE1 (second series), stronger effect = lower value 1.01 | S. cerevisiae deletion strains, locus YHR079C, strain IRE1, stronger effect = lower value 0.963 | S. cerevisiae deletion strains, locus YHR094C, strain hxt1, stronger effect = lower value 1.01 | S. cerevisiae deletion strains, locus YHR129C, strain ARP1, stronger effect = lower value 0.986 | S. cerevisiae deletion strains, locus YHR200W, strain rpn10, stronger effect = lower value 0.997 | S. cerevisiae deletion strains, locus YIL066C, strain RNR3, stronger effect = lower value 0.983 | S. cerevisiae deletion strains, locus YIL073C, strain SPO22, stronger effect = lower value 1.03 | S. cerevisiae deletion strains, locus YIL125W, strain kgd1, stronger effect = lower value 1.01 | S. cerevisiae deletion strains, locus YIR030C, strain dcg1, stronger effect = lower value 1 | S. cerevisiae deletion strains, locus YJL095W, strain BCK1, stronger effect = lower value 0.932 and 0.982 | S. cerevisiae deletion strains, locus YJL134W, strain LCB3, stronger effect = lower value 0.985 | S. cerevisiae deletion strains, locus YJL168C, strain set2, stronger effect = lower value 1 | S. cerevisiae deletion strains, locus YJL187C, strain SWE1 (second series), stronger effect = lower value 0.994 | S. cerevisiae deletion strains, locus YJR043C, strain POL32, stronger effect = lower value 1 | S. cerevisiae deletion strains, locus YJR066W, strain TOR1, stronger effect = lower value 0.93 | S. cerevisiae deletion strains, locus YJR075W, strain HOC1, stronger effect = lower value 0.992 | S. cerevisiae deletion strains, locus YKL009W, strain mrt4, stronger effect = lower value 0.996 | S. cerevisiae deletion strains, locus YKL068W, stronger effect = lower value 0.994 | S. cerevisiae deletion strains, locus YKL085W, strain MDH1 (second series), stronger effect = lower value 0.991 | S. cerevisiae deletion strains, locus YKL085W, strain MDH1, stronger effect = lower value 0.991 | S. cerevisiae deletion strains, locus YKL190W, strain CNB1, stronger effect = lower value 0.984 | S. cerevisiae deletion strains, locus YKR001C, strain vps1, stronger effect = lower value 0.951 | S. cerevisiae deletion strains, locus YLR039C, strain RIC1, stronger effect = lower value 0.842 | S. cerevisiae deletion strains, locus YLR058C, strain SHM2, stronger effect = lower value 0.987 | S. cerevisiae deletion strains, locus YLR102C, strain apc9, stronger effect = lower value 1 | S. cerevisiae deletion strains, locus YLR113W, strain HOG1, stronger effect = lower value 1 | S. cerevisiae deletion strains, locus YLR262C, strain YPT6, stronger effect = lower value 0.836 | S. cerevisiae deletion strains, locus YLR268W, strain sec22, stronger effect = lower value 1.01 | S. cerevisiae deletion strains, locus YLR330W, strain CHS5, stronger effect = lower value 0.98 | S. cerevisiae deletion strains, locus YLR342W, strain FKS1 (second series), stronger effect = lower value 0.959 | S. cerevisiae deletion strains, locus YLR371W, strain rom2, stronger effect = lower value 1.02 | S. cerevisiae deletion strains, locus YLR418C, strain cdc73, stronger effect = lower value 1.03 | S. cerevisiae deletion strains, locus YML016C, strain PPZ1, stronger effect = lower value 0.983 | S. cerevisiae deletion strains, locus YML032C, strain rad52, stronger effect = lower value 1.02 | S. cerevisiae deletion strains, locus YML124C, strain tub3, stronger effect = lower value 1 | S. cerevisiae deletion strains, locus YMR078C, strain ctf18, stronger effect = lower value 1 | S. cerevisiae deletion strains, locus YMR223W, strain ubp8, stronger effect = lower value 0.983 | S. cerevisiae deletion strains, locus YMR307W, strain GAS1, stronger effect = lower value 0.902 | S. cerevisiae deletion strains, locus YNL067W, strain RPL9B, stronger effect = lower value 0.993 | S. cerevisiae deletion strains, locus YNL128W, strain TEP1, stronger effect = lower value 1.01 | S. cerevisiae deletion strains, locus YNL153C, strain GIM3, stronger effect = lower value 1 | S. cerevisiae deletion strains, locus YNL183C, strain NPR1, stronger effect = lower value 0.915 | S. cerevisiae deletion strains, locus YNL233W, strain BNI4, stronger effect = lower value 0.97 | S. cerevisiae deletion strains, locus YNL250W, strain rad50, stronger effect = lower value 1.03 | S. cerevisiae deletion strains, locus YNL271C, strain bni1, stronger effect = lower value 1 | S. cerevisiae deletion strains, locus YNL298W, strain CLA4, stronger effect = lower value 1.03 | S. cerevisiae deletion strains, locus YNL307C, strain MCK1, stronger effect = lower value 1 | S. cerevisiae deletion strains, locus YNR052C, strain pop2, stronger effect = lower value 0.989 | S. cerevisiae deletion strains, locus YOL006C, strain TOP1, stronger effect = lower value 0.848 | S. cerevisiae deletion strains, locus YOL012C, strain htz1 1.5 | S. cerevisiae deletion strains, locus YOL147C, strain pex11, stronger effect = lower value 1.01 | S. cerevisiae deletion strains, locus YOR061W, strain CKA2, stronger effect = lower value 0.983 | S. cerevisiae deletion strains, locus YOR069W, strain VPS5, stronger effect = lower value 0.984 | S. cerevisiae deletion strains, locus YOR136W, strain idh2, stronger effect = lower value 1.01 | S. cerevisiae deletion strains, locus YOR144C, strain elg1, stronger effect = lower value 1.01 | S. cerevisiae deletion strains, locus YOR184W, strain ser1, stronger effect = lower value 0.955 | S. cerevisiae deletion strains, locus YOR231W, strain MKK1, stronger effect = lower value 0.951 | S. cerevisiae deletion strains, locus YOR316C, strain cot1, stronger effect = lower value 1.01 | S. cerevisiae deletion strains, locus YPL055C, strain LGE1, stronger effect = lower value 1.01 | S. cerevisiae deletion strains, locus YPL241C, strain CIN2, stronger effect = lower value 0.978 | S. cerevisiae deletion strains, locus YPL256C, strain CLN2, stronger effect = lower value 0.972 | S. cerevisiae deletion strains, locus YPR119W, strain clb2, stronger effect = lower value 1.01 | S. cerevisiae deletion strains, locus YPR141C, strain kar3, stronger effect = lower value 1.01 | S. cerevisiae deletion strains, locus YPR163C, strain tif3, stronger effect = lower value 1.03 | S. cerevisiae deletion strains, locus YPR167C, strain met16, stronger effect = lower value 1 | S. cerevisiae deletion strains, strain wtn01, stronger effect = lower value 1.01 | S. cerevisiae strains, strain wild type, stronger effect = lower value 0.987
